Results filed as inconclusive are left out. Calls of active or inactive are those of the source. Unless noted, the call rests on the fitted dose curve; in most records, active means well fitted curve in the direction sought with a large enough effect; inconclusive means small, poorly fitted or top-dose-only effect, or another doubt; inactive means no such curve, though single readings can be large; an effect the other way counts as inactive or inconclusive.
Key:
[1] = target: Cytochrome P450 2D6 (Homo sapiens) (UniProt P10635); assay: qHTS Assay for Inhibitors and Substrates of Cytochrome P450 2D6 (AID 891);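 further: luciferin methyl ether substrate demethylated by CYP2D6 with NADPH regeneration; nearly all actives have a fitted effect of over 60% in size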
How it was run: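 Luminescent read-out of luciferin formed by 5 nM human CYP2D6 demethylating 30 uM Luciferin-ME EGE (Km level) over 60 min at room temperature after NADPH regeneration addition. Data normalized to full inhibition by 1.43 uM quinidine.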

[2] = target: Nuclear receptor subfamily 1 group I member 3 (Homo sapiens) (UniProt Q14994); assay: Primary qHTS for antagonist of constitutive androstane receptor (CAR) against the NCATS DSHEA and TCM libraries (AID 1794836);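 further: HepG2 cells stably expressing hCAR with CYP2B6 luciferase reporter stimulated by CITCO; series mostly up to about 40 µM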
How it was run: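 Antagonist mode: CAR reporter luminescence (ONE-Glo) in HepG2-CYP2B6-hCAR cells stimulated with 48 uM CITCO (final) over 24 h at 37 C, compounds titrated; viability read first by CellTiter-Fluor fluorescence.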

[3] = target: Cytochrome P450 2C9 (Homo sapiens) (UniProt P11712); assay: qHTS for inhibitors of CYP2C9 against the NCATS DSHEA and TCM libraries (AID 1919973);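 further: luminogenic pro-luciferin CYP2C9 substrate turned into luciferin with NADPH regeneration; series mostly up to about 34 µM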
How it was run: (§1)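 Concentration-response screening with isoform-matched pro-luciferin substrates. The CYP reaction was initiated by NADPH regenerating solution and ran 30-45 min in darkness at room temperature.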

[4] = target: Cytochrome P450 2C19 (Homo sapiens) (UniProt P33261); assay: qHTS for inhibitors of CYP2C19 against the NCATS DSHEA and TCM libraries (AID 1919974);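 further: luminescence from luciferin released by CYP2C19 oxidation of a pro-luciferin substrate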
How it was run: as §1

[5] = target: Chromobox protein homolog 1 (Homo sapiens) (UniProt P83916); assay: qHTS Validation Assay for Inhibitors of HP1-beta Chromodomain Interactions with Methylated Histone Tails (AID 488953);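 further: loss of AlphaScreen luminescence from HP1-beta binding biotinylated H3K9me3 peptide; series mostly up to about 110 µM; nearly all actives have a fitted effect of over 50% in size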
How it was run: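 Disruption of preformed HP1-beta:H3K9me3 peptide complexes (both 50 nM, PBS pH 7.4 with 0.01% Tween-20) is measured by AlphaScreen after 30 min compound exposure at room temperature, using streptavidin donor and nickel chelate acceptor beads at 10 ug/mL final.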

[6] = target: Methanococcus maripaludis chaperonin (MmCpn) (UniProt Q6LX38); assay: High-Throughput Screening for Modulators of Cytosolic Chaperonin Activity: MmCpn Primary Screen (AID 488978)
How it was run: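 HTRF readout (320 nm excitation, 590/665 nm emission) of ADP generated by 50 nM MmCpn hydrolysing 30 uM ATP during 10 min at 37C; compound preincubated 5 min RT.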

[7] = target: D(1A) dopamine receptor (Homo sapiens) (UniProt P21728); assay: HTS Assay for Allosteric Agonists of the Human D1 Dopamine Receptor: Primary Screen for Agonists (AID 488981)
How it was run: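 Calcium flux in an inducible, force-coupled HEK293 Trex D1 line (overnight at 30 C): agonist mode is the 180 s kinetic read after compound; potentiator mode is the following 180 s read after dopamine at EC20.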

[8] = target: D(1A) dopamine receptor (Homo sapiens) (UniProt P21728); assay: HTS Assay for Allosteric Agonists of the Human D1 Dopamine Receptor: Primary Screen for Antagonists (AID 488983);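 further: calcium flux response to an EC80 dopamine challenge measured with no-wash dye; nearly all actives have a fitted effect of over 65% in size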
How it was run: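 Kinetic fluorescence at 1 cycle/sec tracked intracellular calcium in force-coupled, tetracycline-inducible HEK293 T-REx D1 cells. Loss of response to an EC80 dopamine dose, given 180 s after compound, marked antagonists.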

[9] = Validation screen for small molecules that induce genotoxicity in human embryonic kidney (HEK293T) cells expressing luciferase-tagged ELG1 (AID 493106)
How it was run: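 Cells were dispensed at 2,000 per well, then 23 nL compound or DMSO was pinned in. After 16 hr at 37 °C and 5% CO2, ONE-Glo reagent was added. Luciferase activity was measured following 30 min at room temperature.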

[10] = target: ATPase family AAA domain-containing protein 5 (Homo sapiens) (UniProt Q96QE3); assay: Validation screen for small molecules that inhibit ELG1-dependent DNA repair in human embryonic kidney (HEK293T) cells expressing luciferase-tagged ELG1 (AID 493107);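 further: cells co-treated with the DNA-damaging agent 5-fluorouridine alongside compound; series mostly up to about 46 µM; inhibitors lower the ELG1-luciferase luminescence signal; nearly all actives have a fitted effect of over 70% in size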
How it was run: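 Cells are dispensed in 1536-well format, then 5-fluorouridine and compound are pinned in. After a 16 hr incubation at 37 °C and 5% CO2, ONE-Glo is added and luciferase measured on a CCD imager.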

[11] = qHTS for Inhibitors of Cell Surface uPA Generation: Validation Assay (AID 493164);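 further: RAW 264.7 macrophage cells exposed to compound for 18 h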
How it was run: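 ATP-Lite luminescence read-out: ATP remains high when uPA activity-dependent LF translocation into the cytoplasm is blocked. RAW 264.7 cells, 18 h compound exposure at 37 C; 7-point titration, 2.45 nM to 38.3 uM final.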

[12] = target: Peptidyl-prolyl cis-trans isomerase NIMA-interacting 1 (Homo sapiens) (UniProt Q13526); assay: qHTS Validation Assay to Find Inhibitors of Pin1 (AID 504536; active means well fitted inhibition curve with a large enough effect in the polarisation, with a control signal flat, not every such curve was filed as active; the % refers to the polarisation)
How it was run: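 Fluorescence polarization competition: compounds (titration) displace HiFluor-488-labeled Pin1-1b peptide from Pin1 (0.3 uM final) in pH 7.5 HEPES buffer with DTT, 10 min at room temperature; %Activity normalized to no-enzyme wells, curves fitted.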

[13] = target: Phosphoglycerate kinase, glycosomal (Trypanosoma brucei brucei) (UniProt P07378); assay: qHTS Validation Assay to Find Inhibitors of Phosphoglycerate Kinase (AID 504547)
How it was run: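 Luminescence end-point (Kinase-Glo Plus, 10 min) after a 60 min room-temperature coupled reaction. GAPDH at 100nM final supplies 1,3-BPG to PGK. Buffer: 100mM TEA pH 7.6, 5mM MgCl2, 0.01% Tween-20. Wells lacking PGK served as controls.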

[14] = target: phosphoglycerate mutase (Leishmania major) (UniProt Q4Q090); assay: qHTS Validation Assay to Find Inhibitors of Phosphoglycerate Mutase (AID 504548); further: series mostly up to about 58 µM
How it was run: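 Luminescent end-point read-out via Kinase-GloPlus after a 10-minute development. Reaction: 1.25nM Leishmania major PGAM with substrate and compound, 45 minutes at room temperature in TEA buffer (pH 7.6) with MgCl2 and Tween-20.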

[15] = Inducers of the Endoplasmic Reticulum Stress Response (ERSR) in human glioma: Validation (AID 504836)
How it was run: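 ERSR induction read as luciferase luminescence (Bright-Glo, 10 min at room temperature) in stably transfected human U87-MG glioma cells exposed to compounds for 16 h, using GRP78 as sensor.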

[16] = qHTS for Inhibitors of ATXN expression: Validation of Cytotoxic Assay (AID 588349)
How it was run: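 Titrated compounds are added to cultured HEK293 cells, which are then held at 37 degrees C for 72 hr; loss of intracellular ATP, measured with CellTiter Glo, indicates toxicity.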

[17] = qHTS for Inhibitors of ATXN expression: Validation (AID 588378); further: series mostly up to about 57 µM; nearly all actives have a fitted effect of over 75% in size
How it was run: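 After a 2 h attachment and 24 h compound incubation, HEK293-ATXN2-FFLuc wells are read for fluorescence at 405 nm excitation/525 nm emission as a viability measure, then for Bright-Glo luminescence reflecting ATXN2 expression.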

[18] = target: Glucagon-like peptide 1 receptor (Homo sapiens) (UniProt P43220); assay: qHTS of GLP-1 Receptor Agonists: LOPAC Validation (AID 624148);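 further: luminescence from a luciferase reporter switched on by cAMP; higher luminescence signal means agonism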
How it was run: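 Agonism scored as increased luciferase luminescence driven by cAMP in HEK293 clones carrying GLP-1R. Cells settled 12 hours, received compound for 4-6 hr at 37 deg C, 5% CO2, and were read after 12 min detection reagent at RT.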

[19] = qHTS of Nrf2 Activators: LOPAC Validation (AID 624149)
How it was run: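 Cells (AREc32_Fluc) are plated at 1000 per well in OPTI-MEM containing 5% FBS and left overnight. Compounds are pinned in and incubated 24 hr at 37 deg C, and firefly luciferase is detected with Steady-Glo.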

[20] = HTS Assay for Allosteric Antagonists of the Human D2 Dopamine Receptor: Hit Validation in HTRF (AID 624455);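 further: stable D1 dopamine receptor cell line scored for blocking the D1 response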
How it was run: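 Inhibition of the D1-mediated response is measured by HTRF in cells that stably express the D1 dopamine receptor. Compounds reaching this step are hits from calcium-flux antagonism testing at EC80 dopamine in inducible Hek293 Trex D2 cells.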

Measured: Potency

Chain of D(1A) dopamine receptor (Homo sapiens) (P21728 whole entry, looked up): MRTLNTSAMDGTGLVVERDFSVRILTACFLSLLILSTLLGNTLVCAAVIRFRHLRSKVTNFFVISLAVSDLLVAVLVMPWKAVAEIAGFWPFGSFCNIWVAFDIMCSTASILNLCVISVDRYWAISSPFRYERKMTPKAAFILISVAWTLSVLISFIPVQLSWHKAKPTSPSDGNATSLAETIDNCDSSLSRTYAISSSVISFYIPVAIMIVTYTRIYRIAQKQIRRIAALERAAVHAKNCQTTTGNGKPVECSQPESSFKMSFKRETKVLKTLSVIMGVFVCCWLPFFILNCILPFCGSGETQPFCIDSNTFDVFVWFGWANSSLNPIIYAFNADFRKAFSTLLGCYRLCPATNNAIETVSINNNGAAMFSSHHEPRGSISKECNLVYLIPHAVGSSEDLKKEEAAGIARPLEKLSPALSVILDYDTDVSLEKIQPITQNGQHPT
Chain of Phosphoglycerate kinase, glycosomal (Trypanosoma brucei brucei) (P07378 whole entry, looked up): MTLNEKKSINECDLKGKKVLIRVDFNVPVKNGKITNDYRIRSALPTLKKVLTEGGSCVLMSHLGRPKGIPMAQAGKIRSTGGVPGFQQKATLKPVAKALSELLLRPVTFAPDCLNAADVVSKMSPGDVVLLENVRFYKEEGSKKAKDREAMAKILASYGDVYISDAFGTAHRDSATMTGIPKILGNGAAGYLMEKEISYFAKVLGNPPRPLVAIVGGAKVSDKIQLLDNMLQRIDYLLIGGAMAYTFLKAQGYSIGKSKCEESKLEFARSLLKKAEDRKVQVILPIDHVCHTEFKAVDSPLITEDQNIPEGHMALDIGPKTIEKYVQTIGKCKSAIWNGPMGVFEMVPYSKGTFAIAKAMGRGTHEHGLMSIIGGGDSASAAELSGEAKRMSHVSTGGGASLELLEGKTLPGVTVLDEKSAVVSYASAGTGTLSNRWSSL
Chain of Methanococcus maripaludis chaperonin (MmCpn) (Q6LX38 1-543): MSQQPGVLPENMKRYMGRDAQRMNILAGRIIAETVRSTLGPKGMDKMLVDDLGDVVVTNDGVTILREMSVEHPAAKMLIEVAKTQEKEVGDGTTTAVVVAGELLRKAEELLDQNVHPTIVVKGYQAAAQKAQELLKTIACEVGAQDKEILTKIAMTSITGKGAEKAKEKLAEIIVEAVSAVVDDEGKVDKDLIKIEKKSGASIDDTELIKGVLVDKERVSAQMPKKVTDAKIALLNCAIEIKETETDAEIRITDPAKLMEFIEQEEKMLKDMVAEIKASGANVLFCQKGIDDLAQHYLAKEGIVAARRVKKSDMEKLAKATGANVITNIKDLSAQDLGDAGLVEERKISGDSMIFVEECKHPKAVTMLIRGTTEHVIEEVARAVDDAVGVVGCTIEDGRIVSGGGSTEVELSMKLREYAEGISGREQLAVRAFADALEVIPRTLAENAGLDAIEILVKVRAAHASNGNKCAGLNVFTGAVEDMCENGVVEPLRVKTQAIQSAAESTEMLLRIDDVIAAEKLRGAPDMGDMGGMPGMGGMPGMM
Chain of phosphoglycerate mutase (Leishmania major) (Q4Q090 1-553): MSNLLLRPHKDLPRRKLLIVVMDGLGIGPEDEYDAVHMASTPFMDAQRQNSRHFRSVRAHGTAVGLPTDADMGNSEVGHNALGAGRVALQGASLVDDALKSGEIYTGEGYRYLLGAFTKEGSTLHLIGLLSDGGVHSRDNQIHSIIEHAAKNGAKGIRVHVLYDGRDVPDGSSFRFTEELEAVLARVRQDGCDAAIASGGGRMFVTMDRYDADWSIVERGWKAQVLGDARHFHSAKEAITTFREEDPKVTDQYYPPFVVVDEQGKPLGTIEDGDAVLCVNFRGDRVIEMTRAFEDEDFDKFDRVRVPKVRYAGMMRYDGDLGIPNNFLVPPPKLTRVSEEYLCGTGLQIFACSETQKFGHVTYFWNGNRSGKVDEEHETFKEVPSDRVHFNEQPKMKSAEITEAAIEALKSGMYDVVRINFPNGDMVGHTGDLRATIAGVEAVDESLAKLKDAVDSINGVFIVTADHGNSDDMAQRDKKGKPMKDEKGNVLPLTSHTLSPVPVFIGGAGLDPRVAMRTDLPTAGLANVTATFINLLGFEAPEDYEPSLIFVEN
Chain of ATPase family AAA domain-containing protein 5 (Homo sapiens) (Q96QE3 whole entry, looked up, the tested form may be a part): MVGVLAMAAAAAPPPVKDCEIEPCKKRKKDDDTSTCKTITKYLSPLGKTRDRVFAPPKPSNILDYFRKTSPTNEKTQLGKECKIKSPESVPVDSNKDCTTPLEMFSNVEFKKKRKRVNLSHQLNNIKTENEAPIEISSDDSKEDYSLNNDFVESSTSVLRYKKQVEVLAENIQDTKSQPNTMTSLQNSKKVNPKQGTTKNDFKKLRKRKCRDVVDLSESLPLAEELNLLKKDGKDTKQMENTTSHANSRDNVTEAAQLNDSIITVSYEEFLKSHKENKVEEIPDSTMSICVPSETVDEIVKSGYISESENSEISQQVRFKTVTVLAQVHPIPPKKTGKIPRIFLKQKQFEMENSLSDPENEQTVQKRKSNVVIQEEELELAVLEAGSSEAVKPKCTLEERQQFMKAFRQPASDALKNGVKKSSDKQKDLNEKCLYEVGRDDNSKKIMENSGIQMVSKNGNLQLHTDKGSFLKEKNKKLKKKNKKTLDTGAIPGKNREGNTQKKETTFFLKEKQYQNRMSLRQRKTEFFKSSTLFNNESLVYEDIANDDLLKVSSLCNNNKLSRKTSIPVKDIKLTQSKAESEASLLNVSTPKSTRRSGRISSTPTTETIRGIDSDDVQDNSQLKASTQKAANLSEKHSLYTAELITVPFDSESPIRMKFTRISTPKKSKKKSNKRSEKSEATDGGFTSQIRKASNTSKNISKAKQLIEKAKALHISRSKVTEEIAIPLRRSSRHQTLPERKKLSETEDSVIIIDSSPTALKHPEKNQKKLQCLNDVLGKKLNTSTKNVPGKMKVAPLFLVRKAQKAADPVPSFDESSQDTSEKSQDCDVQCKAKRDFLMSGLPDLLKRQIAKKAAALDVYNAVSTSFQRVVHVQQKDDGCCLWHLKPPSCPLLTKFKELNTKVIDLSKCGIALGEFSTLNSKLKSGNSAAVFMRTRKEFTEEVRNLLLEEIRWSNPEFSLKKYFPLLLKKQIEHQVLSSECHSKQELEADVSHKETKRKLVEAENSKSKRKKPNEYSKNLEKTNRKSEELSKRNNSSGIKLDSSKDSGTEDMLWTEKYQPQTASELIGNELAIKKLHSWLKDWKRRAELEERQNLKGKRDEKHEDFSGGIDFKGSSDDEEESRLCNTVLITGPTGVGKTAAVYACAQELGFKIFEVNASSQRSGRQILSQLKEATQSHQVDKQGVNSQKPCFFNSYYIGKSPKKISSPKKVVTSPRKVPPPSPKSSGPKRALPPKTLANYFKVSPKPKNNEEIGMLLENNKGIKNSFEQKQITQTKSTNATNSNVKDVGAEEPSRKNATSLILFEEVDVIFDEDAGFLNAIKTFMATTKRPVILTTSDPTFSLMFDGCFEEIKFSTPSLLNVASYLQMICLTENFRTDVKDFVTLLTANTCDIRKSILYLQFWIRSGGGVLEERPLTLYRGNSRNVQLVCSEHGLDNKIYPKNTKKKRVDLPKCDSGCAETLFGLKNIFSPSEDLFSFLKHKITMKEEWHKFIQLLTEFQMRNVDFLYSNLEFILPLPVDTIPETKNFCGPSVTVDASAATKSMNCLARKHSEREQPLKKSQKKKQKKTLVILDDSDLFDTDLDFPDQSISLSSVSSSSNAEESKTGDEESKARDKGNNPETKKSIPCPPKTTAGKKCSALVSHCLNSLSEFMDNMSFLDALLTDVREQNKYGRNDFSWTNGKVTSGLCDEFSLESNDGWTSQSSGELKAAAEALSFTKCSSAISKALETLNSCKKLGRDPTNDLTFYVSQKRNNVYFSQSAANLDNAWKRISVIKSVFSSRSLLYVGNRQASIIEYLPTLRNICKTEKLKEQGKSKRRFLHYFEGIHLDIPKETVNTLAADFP
Chain of Glucagon-like peptide 1 receptor (Homo sapiens) (P43220 whole entry, looked up): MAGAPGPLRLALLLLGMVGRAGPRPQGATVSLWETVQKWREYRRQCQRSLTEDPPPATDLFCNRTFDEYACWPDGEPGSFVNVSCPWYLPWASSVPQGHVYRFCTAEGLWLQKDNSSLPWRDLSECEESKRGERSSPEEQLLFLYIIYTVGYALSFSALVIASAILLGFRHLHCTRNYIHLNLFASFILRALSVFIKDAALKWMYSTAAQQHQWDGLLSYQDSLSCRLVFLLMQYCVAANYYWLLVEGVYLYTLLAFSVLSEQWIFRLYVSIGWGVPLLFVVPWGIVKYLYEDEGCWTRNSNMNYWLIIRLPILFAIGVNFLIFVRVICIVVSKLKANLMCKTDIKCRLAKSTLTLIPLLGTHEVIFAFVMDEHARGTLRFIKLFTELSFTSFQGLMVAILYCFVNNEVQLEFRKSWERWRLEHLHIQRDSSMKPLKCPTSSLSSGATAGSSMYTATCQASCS
Chain of Chromobox protein homolog 1 (Homo sapiens) (P83916 whole entry, looked up): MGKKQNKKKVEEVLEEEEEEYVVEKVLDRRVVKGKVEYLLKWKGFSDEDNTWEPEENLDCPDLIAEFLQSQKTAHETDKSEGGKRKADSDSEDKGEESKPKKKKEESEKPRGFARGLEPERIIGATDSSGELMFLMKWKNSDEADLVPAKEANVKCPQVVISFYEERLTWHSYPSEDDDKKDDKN
Chain of Peptidyl-prolyl cis-trans isomerase NIMA-interacting 1 (Homo sapiens) (Q13526 whole entry, looked up): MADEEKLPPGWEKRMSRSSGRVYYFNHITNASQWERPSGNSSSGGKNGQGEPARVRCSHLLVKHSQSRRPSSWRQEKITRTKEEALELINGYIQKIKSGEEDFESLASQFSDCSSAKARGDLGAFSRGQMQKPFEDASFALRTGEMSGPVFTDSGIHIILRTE
Chain of Nuclear receptor subfamily 1 group I member 3 (Homo sapiens) (Q14994 whole entry, looked up): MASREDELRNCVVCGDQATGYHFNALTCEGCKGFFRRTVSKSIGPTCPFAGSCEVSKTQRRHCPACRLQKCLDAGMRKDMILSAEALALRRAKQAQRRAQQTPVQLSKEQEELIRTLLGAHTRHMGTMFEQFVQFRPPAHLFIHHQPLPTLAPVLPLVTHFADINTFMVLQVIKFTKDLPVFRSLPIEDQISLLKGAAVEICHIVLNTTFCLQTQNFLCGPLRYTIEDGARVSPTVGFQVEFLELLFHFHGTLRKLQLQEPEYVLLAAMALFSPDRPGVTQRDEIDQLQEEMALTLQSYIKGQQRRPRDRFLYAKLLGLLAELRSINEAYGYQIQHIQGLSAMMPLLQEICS

CN(C)[C@@H]1C(=O)C(C(N)=O)=C(O)[C@]2(O)C(=O)C3=C(O)c4c(O)cccc4[C@@](C)(O)[C@@H]3C[C@@H]12
inactive: [1]

N#CC(O[C@@H]1O[C@H](CO[C@@H]2O[C@H](CO)[C@@H](O)[C@H](O)[C@H]2O)[C@@H](O)[C@H](O)[C@H]1O)c1ccccc1 (stereo partly specified)
inactive: [2] | [3] | [4]

CC12CCC3C(CCC4=C(O)C(=O)CCC43C)C1CCC2=O (stereo unspecified)
not listed: [1] | [2] | [3] | [4]
inactive: all other assays above

C[C@H]1C2Cc3ccc(O)cc3[C@]1(C)CCN2CC1CC1
not listed: [1] | [2] | [3] | [4]
inactive: all other assays above

From PubChem BioAssay (NCATS)
